The list is not random: actives were taken first. Their share in the collection is about 2.8%.
HttQ103 aggreg – reduces HttQ103-GFP aggregates in PC12 cells; Potency, µM (top dose mostly 46.1 µM), without a hit: top-dose activity change, negative = inhibition, hits mostly inhibitors; AID 1688; PC12 HttQ103-GFP aggregates, Acumen cytometry, 40 h; 1.1% of 220,000 active; note: % is set by controls: 0 for no effect and ±100 for the full control effect; nearly all actives have a fitted effect of over 60% in size
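PC12 cells stably carrying ecdysone-inducible HTT exon 1 Q103–GFP were induced with tebufenozide (100 nM final) and treated with library compounds in titration. GFP aggregates in lysates were counted by laser scanning cytometry.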
HepG2 tox – counter-screen for TGF-b inhibitors: cytotoxicity in HepG2 cells; HepG2 CAGA-GFP viability, ATP luminescence, 18 h; Potency, µM (titrated, usually from 46.1 µM), without a hit: top-dose activity change, negative = cytotoxicity, most hits filed as cytotoxic; 0.76% of 410,000 active
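CellTiter-Glo luminescence gave cytotoxicity after 18 hours at 37 degrees C. The cells were HepG2 CAGA-GFP in 1% FBS DMEM, stimulated with 500 pg/mL TGF-beta after compound addition. %Activity was normalised to no-cell wells (complete cell-killing) and DMSO (no toxicity), and curves were fitted and classified.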
ATXN2 expr inh – inhibitors of ATXN2 expression; Potency, µM (highest dose often 57 µM), inactives show at the top dose activity change, negative = inhibition, most hits filed as inhibitors; HEK-293 ATXN2-luciferase reporter, luminescence, 24 h; 0.72% of 360,000 active; note: % is set by controls: 0 for no effect and ±100 for the full control effect; nearly all actives have a fitted effect of over 55% in size
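qHTS (up to 57 uM final) was run with 24 h compound exposure of reporter cells at 37 °C. Each well was multiplexed: SteadyGlo luminescence measured ATXN2-luciferase expression after a fluorogenic Gly-Phe-AFC viability readout (25 uM final).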
ATXN viability – reduces viability in counter-screen for ATXN expression inhibitors; S2 cells (HEK-293 line with an ATXN2-luciferase reporter) viability, CellTiter-Fluor protease fluorescence, 24 h; Potency, µM (top dose mostly 56.7 µM), most hits filed as cytotoxic; 0.49% of 400,000 active; note: nearly all actives have a fitted effect of over 40% in size
TGFb SMAD3 inh – inhibitors of TGF-b signaling; 1.2% of 410,000 active; AID 588855; HepG2 CAGA-GFP TGF-b/SMAD3 reporter, GFP fluorescence, 18 h; TGF-beta stimulated, 500 pg/mL final; Potency, µM (top dose mostly 46.1 µM), inactives show at the highest dose activity, negative = inhibition, actives largely listed as inhibitors; note: % is set by controls: 0 for no effect and ±100 for the full control effect; nearly all actives have a fitted effect of over 65% in size
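Inhibition was scored as loss of TGF-beta-induced (500 pg/mL final, 18 hours, 37 degrees C) GFP in HEPG2 cells carrying a CAGA-GFP reporter, in DMEM with 1% FBS. Well GFP was summed per cell; Activity was normalised to unstimulated and stimulated DMSO wells, then concentration-response fitting.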
HTT ATP protect – Huntington cell model cytoprotection by ATP luminescence. PC12 HTT-Q103 induced, cytoprotection, ATP luminescence, 40 h. 0.14% of 230,000 active. Potency, µM (highest dose often 56.4 µM), without a hit: cytoprotection (ATP increase), actives largely listed as activators; note: % of control where 0% means no effect; nearly all actives have a fitted effect of over 45% in size
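Quantitative HTS on tebufenozide-induced (100 nM) PC12 cells expressing HTTQ103 exon 1–GFP; compounds tested as a concentration series; survival measured via cellular ATP.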
Numbers without * were called inactive; i = inactive; ? = inconclusive; . = no result shown; ! = a repeat was not active; [ ] = dose if it differs, or a comment. Calls come from the whole dose curve; as a rule, active = well fitted curve in the direction sought with a large enough effect; inconclusive = small, poorly fitted or top-dose-only effect, or another doubt; inactive = no such curve, though single readings can be large; an effect the other way counts as inactive or inconclusive. Potency is the fitted concentration of half-maximal effect.

SMILES | HttQ103 aggreg | HepG2 tox | ATXN2 expr inh | ATXN viability | TGFb SMAD3 inh | HTT ATP protect
O=C(NNc1nc2ccccc2s1)c1ccc(F)cc1 | -20.7% | -58.1% | 3.0% | i | -11.0% | 2.5%[10 µM]
Nc1nc(=S)[nH]c(N)c1N | . | 18.2% | . | . | -0.4% | .
N=c1ccn(Cc2ccc(Cl)cc2)cc1 | 6.31µM* | -39.2% | ? | i | ? | -82.6%[0.074 µM]
O=C(CCCn1c2ccccc2c(=O)c2ccccc21)Nc1cccc(Cl)c1 | . | -30.3% | ? | . | 12.6µM* | .
NC(=S)NN=C1c2ccccc2-c2cc(Br)ccc21 | . | 2.3% | ? | ? | 2.82µM* | .
Cc1cc(=O)[nH]c(N=N/C(=N/Nc2ccc(O)cc2)c2ccccc2)n1 | 1.58µM* | -25.5% | ? | ? | -8.7% | -90.4%[10 µM]
CC(=O)N(C1CC(C)C(C#N)(C#N)C1(C#N)C#N)N(C)C (stereo unspecified) | 18.2%[9.22 µM] | -37.6% | ? | 29.9µM* | ? | -15.8%
COc1ccc(C(=O)NN(C)c2nc(-c3ccccc3)nnc2C(F)(F)F)cc1 | 8.6% | 0.5% | -13.3% | i | 15.0% | 2.4%
Cc1c(CN2CCOc3c(O)cc(-c4nc5ccccc5s4)cc3C2)cnn1C | . | . | . | i | . | .
COc1ccc(Cn2c(SCc3ccc(C(=O)NC4CCCC4)cc3)nc3ccncc32)cc1 | . | -58.6% | ? | ? | ? | .
Cc1ccc(-n2c(-c3ccc(Br)cc3)c[n+]3c2CCc2ccc4cccnc4c2-3)cc1 | 1.78µM* | 8.91µM* | 5.01µM* | 14.1µM* | 3.16µM* | -111.2%
Cn1cc(C(=O)CCl)c2ccccc21 | -10.5%[9.22 µM] | 15.8µM* | . | . | 12.6µM* | -2.5%[10 µM]
CCN1CCN(Cc2ccc(NC(=O)c3ccc(C)c(/C=C/c4cnc(Nc5cc(N6CCNCC6)nc(C)n5)cn4)c3)cc2C(F)(F)F)CC1 | . | 17.8µM* | 12.6µM*! | i | ? | .
Cc1cnc(C)c(-c2cccc3c2OC(CNC(=O)C[C@@H]2C[C@@H](C)NC(=S)N2)C3)n1 (stereo partly specified) | . | . | . | i | . | .
OC1(c2cccnc2)CCN(Cc2ccc3c(c2)CN(Cc2cc(F)ccc2F)CCO3)CC1 | . | . | . | i | . | .
O=C(Cl)c1cccc([N+](=O)[O-])c1 | . | . | . | . | . | 4.1%
O=P(O)(O)C(O)(Cc1cnc2ccccn12)P(=O)(O)O | . | . | . | i | . | .
CCN(CC(=O)NCc1ccc(F)cc1)CC(O)COCc1cccc(OC)c1 (stereo unspecified) | -14.1% | -40.8% | -1.7% | i | 12.6µM* | -10.7%
Cc1nc2ccc(C(=O)N3CCOc4ccc(CN5CCOCC5)cc4C3)cc2nc1C | . | . | . | i | . | .
CC[C@@]1(c2cccc(C)c2)C(=O)N(C(=O)OC)N1C(=O)OC | . | -5.2% | 2.3% | i | -23.6% | .
COc1cccc(CNC(=O)c2c(OC)cc(=O)n3c2CCN(C(=O)c2ccc(C)s2)CC3)c1 | . | . | . | i | . | .
CC(O)(c1ccccc1)[N+]1(CC(=O)c2ccccc2)C=CC=C1 (stereo unspecified) | . | -19.8% | . | . | -9.0% | .
COc1ccc(-c2nc3ccc(C)cn3c2Cc2ccc(C)cc2)cc1OC | . | -25.4% | -14.4% | . | ? | .
COc1ccc(N2C(=O)CC(Cc3ccccc3)C2=O)cc1 (stereo unspecified) | -14.2% | 4.4% | 13.4% | i | 8.3% | 27.1%
COc1ccccc1NC(=O)CSc1nnnn1-c1ccc2c(c1)OCO2 | 6.0% | 11.2µM* | -25.5% | i | -11.9% | -9.5%[1.9 µM]
SMILES | HttQ103 aggreg | HepG2 tox | ATXN2 expr inh | ATXN viability | TGFb SMAD3 inh | HTT ATP protect
CCCC1=NN(c2ccc([N+](=O)[O-])cc2)C(=O)/C1=C/N(C)C | ? | -4.3% | 26.2% | i | -1.7% | -19.7%[10 µM]
C[C@H](CO)N1C[C@H](C)[C@@H](CN(C)Cc2ccc(Cl)c(Cl)c2)Oc2c(NC(=O)Cc3ccccc3)cccc2C1=O | . | -17.7% | 28.2µM* | 14.1µM* | ? | .
O=C(NCCc1ccccc1)c1ccc2c(c1)OCCO2 | . | -21.4% | 2.51µM* | i | 11.6% | .
COc1ccc(C=Nc2c(O)ccc3ccccc23)cc1OC | . | . | . | . | . | -13.7%[10 µM]
Cc1cc(C)cc(OC(C)C(=O)Nc2nonc2-c2ccc(Br)cc2)c1 (stereo unspecified) | . | -56.0% | ? | ? | 15.8µM* | .
CN(C)c1ccc(/C=C/c2nc3ccccc3s2)c(Cl)c1 | . | -57.2% | . | . | -6.4% | .
COc1ccc(-c2cccc(NS(=O)(=O)c3cc(C)c(Cl)cc3C)c2)nn1 | . | 11.2µM* | -22.0% | i | ? | .
Cn1ccc(C(=O)NCC2CCC3(CCN(Cc4ccc(F)cc4F)CC3)O2)n1 (stereo unspecified) | . | . | . | i | . | .
CCN1CCN(Cc2ccc(NC(=O)c3ccc(C)c(NC(=O)c4csc(-c5ccncc5)n4)c3)cc2C(F)(F)F)CC1 | -15.0%[9.22 µM] | 15.8µM* | 0.0% | ? | ? | 28.5%[10 µM]
O=C(NCCc1ccccc1)c1ccc2c(c1)OCCCO2 | . | -27.9% | 0.708µM* | i | 12.1% | .
O=C(Cn1c(=O)n(Cc2ccco2)c(=O)c2ccccc21)Nc1cccc(Cl)c1 | 11.8% | -84.2% | ? | ? | 10µM* | -8.7%
O=[N+]([O-])c1ccc(O/N=[N+](\[O-])N2CCN(c3ccccc3)CC2)c([N+](=O)[O-])c1 | . | -25.0% | . | . | 11.2µM* | .
CC1=C(C(=O)N(C(C)C)C(C)C)CC(CC(=O)NC2CCCCC2)C(=O)N1Cc1ccc(C(C)(C)C)cc1 (stereo unspecified) | . | 12.6µM* | ? | ? | ? | .
O=C(NC1CCCC1)c1ccc(CSc2nc3ccncc3n2Cc2ccc(F)cc2)cc1 | 5.3% | -37.1% | ? | ? | 7.94µM*! | .
O=C1c2ccccc2NC(c2ccccc2O)N1Cc1ccco1 (stereo unspecified) | . | 5.3% | . | . | -8.1% | .
CNc1cc(C(=O)O)nc2ccccc12 | . | -34.6% | . | . | ? | .
CC1Cc2ccccc2N1c1ncnc2nc[nH]c12 (stereo unspecified) | 11.2µM* | -51.5% | 3.8% | i | ? | 6.8%
O=C(NCCc1ccccn1)C1CC12CCN(C(=O)c1ccc(F)cc1Cl)CC2 (stereo unspecified) | . | . | . | i | . | .
CCNc1nc(NC(C)C)nc(N(C#N)Cc2ccccc2)n1 | 9.4% | -2.7% | 3.3% | i | 0.0% | 1.6%[10 µM]
CCOc1ccccc1C1CC(=O)NC(C)=C1C(=O)OC1CCCCCC1 (stereo unspecified) | . | 15.8µM* | -2.8% | i | ? | .
